Test results reported in ChEMBL document CHEMBL4513216, “Probing the Open Global Health Chemical Diversity Library for Multistage-Active Starting Points for Next-Generation Antimalarials” (ACS Infect Dis, 2020).
Hit rate of the full screen: of about 65,000 compounds, about 2,100 (3.2%) showed an effect of 50% or more. The median lay at about -52%. The sample as a whole holds a higher share of strong results than the screen did.

Test system: Plasmodium falciparum
Assay: Screen against P. falciparum Asexual Blood Stage (ABS), at 5uM
Type: functional, Dd2
Conditions: tested at 5 uM

| Structure (SMILES) | INHIBITION [%] |
| --- | --- |
| COc1cc(F)ccc1C(C(=O)O)N(C)CCN1CCCC1 (stereo not drawn) | 72.3 |
| Cc1cnn(CC(C)NCc2cccc(C#N)c2)c1 (stereo not drawn) | -41.8 |
| Cc1cc(N(C)C)nc(C2CCCNC2)n1 (stereo not drawn) | -54.7 |
| COCCN1CCOCC12CCN(C(=O)c1cccnc1)CC2 | -95.8 |
| CCN1CCOCC2(C1)CN(C(=O)c1c(C)noc1C)CCO2 (stereo not drawn) | -31 |
| COc1ccc(C[C@H]2CN(Cc3ccoc3)CC[C@H]2OC)cc1 | 75.1 |
| COc1ccccc1CC(C)N(C)CCS(C)(=O)=O (stereo not drawn) | 1.1 |
| Cc1ccc2c(c1)C(NC(C)C)CC21CCNCC1 (stereo not drawn) | -41.2 |
| CCOc1ccc2nc(CN3CCC(CN)C3)ccc2c1 (stereo not drawn) | 85.5 |
| CCC(CN1CCN(C)CC1)NC(=O)C1(c2cccc(F)c2)CC1 (stereo not drawn) | 77.1 |
| c1ccc(CO[C@@H]2CN(Cc3ccoc3)[C@@H]3COC[C@@H]32)nc1 | -37.1 |
| Cc1noc(C)c1CN1C[C@@H]2CN(C(=O)c3cscn3)C[C@@H]2C1 | -82.3 |
| Cc1cc(CNC(=O)CCc2ccc(S(N)(=O)=O)cc2)no1 | -28.2 |
| Cc1nn(C)c(Oc2ccc(Cl)cc2)c1CN1CCC(CN)C1 (stereo not drawn) | 92.8 |
| CCOCC(O)CN1CCN(C(=O)Cc2ccccc2Cl)CC1 (stereo not drawn) | -121 |
| COCCN1CCC2(COCc3cnc(N4CCOCC4)nc32)C1 (stereo not drawn) | -18.1 |
| CCOc1cccc(CN2CCCC(Nc3ccc(F)cc3)C2)c1O (stereo not drawn) | 86.3 |
| Cc1nccc([C@@H]2C[C@@H]3CCN(Cc4cccs4)C[C@H]3O2)n1 | -92.1 |
| CO[C@@H]1CCN(S(=O)(=O)N(C)C)[C@@H]2CN(Cc3ccncc3)C[C@@H]21 | -53.3 |
| CN1CCN(Cc2ccoc2)Cc2cccnc21 | -116 |
| CCc1nnc(C(C)N2CCCN(C(=O)Oc3ccccc3)CC2)o1 (stereo not drawn) | -87.2 |
| CC(C)CN1CCC2(CCCNC2)C1=O (stereo not drawn) | 10.8 |

| Structure (SMILES) | INHIBITION [%] |
| --- | --- |
| Cn1cc(N2CCC3(CCN(Cc4cccnc4)C3)C2=O)cn1 (stereo not drawn) | -35.8 |
| NCC1(c2cccc(C(F)(F)F)c2)CCCC1 | 32.6 |
| CCN1CC2(CC1=O)CN(Cc1ccccn1)CCN(C(C)=O)C2 (stereo not drawn) | -40.2 |
| CC(Cc1c(F)cccc1F)NC(=O)CN(CC(N)=O)C(C)C (stereo not drawn) | -23.8 |
| Fc1ccc2[nH]c3c(c2c1)CCN1C(c2ccccn2)N2CCC31CC2 (stereo not drawn) | 81.2 |
| CN1[C@H](Cn2cccn2)C[C@@H]2CN(Cc3cccs3)CC[C@@H]21 | 75.8 |
| COCCn1c(C(=O)NCc2n[nH]c(C)n2)cc2ccccc21 | -74.2 |
| CC(=O)N1CCC2(CN(CC3CCCC3)C2)C1 | -99.3 |
| CC[C@H](C)[C@@H](CO)NC(C)Cc1ccc(C)cc1 (stereo partly drawn) | 31.8 |
| CCN(CC1CCCN(CCc2cccc(OC)c2)C1)C(=O)CN(C)C (stereo not drawn) | 83.3 |
| O=C(NCCc1ccccn1)[C@@]12CCO[C@@H]1CCN(C1CCC1)C2 | 44.6 |
| Cc1sc2nc(C(F)(F)F)nc(N3CCCN(C)CC3)c2c1C | 76.1 |
| CS(=O)(=O)N1CCC(Nc2ccnc3ccc(Cl)cc23)CC1 | 88.6 |
| Cc1nc2c(c(NC3CCN(Cc4ccccc4)CC3)n1)CCNCC2 | 78.7 |
| COCCN1C[C@@H]2CC[C@H]1CN(Cc1ccc3ccccc3n1)C2 | 21.2 |
| CCc1ccc(OCC(=O)N2CCN(CC)CC2)cc1 | -123 |
| CO[C@H]1CCN(C(=O)Cc2ccsc2)[C@@H]2CN(CC3CC3)C[C@H]12 | 19.6 |
| Fc1cnc(N2CCN3C[C@H](Oc4cccnc4)C[C@H]3C2)nc1 | -61.4 |
| CCN(Cc1c(F)cccc1Cl)c1cc(C2CCNCC2)nc(C)n1 | 76.4 |
| COc1cccc2c(=O)n(C3CCCNC3)cnc12 (stereo not drawn) | -35.5 |
| CCOCc1nc2c(c(N3CCN4CCCC4C3)n1)CCNCC2 (stereo not drawn) | -33.2 |
| NC(=O)C1(Cc2ccc(-c3ccccc3)cc2)CCNC1 (stereo not drawn) | 92.7 |

| Structure (SMILES) | INHIBITION [%] |
| --- | --- |
| CC(=O)N1C[C@H]2CNC[C@@]2(C(=O)NCCNc2ccncc2C)C1 | -37 |
| CCN(CC)CCN(C)c1nc(-c2ccc(Cl)cc2)nc2c1CNC2 | 88.3 |
| c1cnc(Nc2ccc(C3CCCCN3)cn2)cn1 (stereo not drawn) | 13.6 |
| O=C1[C@H]2CN(Cc3ccncc3)C[C@H]2CN1c1ccsc1 | -92.9 |
| Clc1ccccc1-c1cc(CNc2ncnc3c2CCNCC3)no1 | 80.3 |
| CN(C)[C@@H]1CN(C(=O)Cc2ccccc2)[C@@H]2CCCO[C@H]12 | -9.86 |
| Cn1cccc1C(=O)N1CCN2C[C@H](Oc3cccnc3)C[C@H]2C1 | 30.4 |
| CCCOc1ccc2ccccc2c1CN1CC[C@@]2(O)CCNC[C@H]2C1 | 93.2 |
| CN1CCO[C@@H]2CN(S(=O)(=O)c3cccnc3)C[C@@H]2C1 | -79 |
| COC(=O)NCC(=O)NCC(C)(C)c1cccc(Br)c1 | 84.6 |
| COCC(=O)NC[C@H]1C[C@@H]2CCN1C[C@@H]2CN1CCc2ccccc2C1 | -27.5 |
| COc1ccccc1C(C)(C)NCc1ccc(C)o1 | 77.9 |
| CO[C@H]1CCN(C2CCC2)[C@@H]2CN(Cc3ccncc3)C[C@H]12 | -41.2 |
| Cc1nn(CCNC(C)Cn2cncn2)c(C)c1Cl (stereo not drawn) | -44.7 |
| Cc1nn(C)c2nc(N3CCCCC3c3cccnc3)sc12 (stereo not drawn) | -114 |
| CC(C)(C)n1cc(C(=O)NCCN2CCOCC2)c2cccnc21 | -89.4 |
| CCC1CN(C(=O)c2ccc(Cl)cc2O)CCN1C(C)C (stereo not drawn) | 73.3 |
| C=Cc1cccc(CN2C[C@@H](CN(C)CC)[C@@H](CO)C2)c1 | 87.6 |
| OCCN1CCC2(CC1)CC(NCc1ccccn1)c1ccccc1O2 (stereo not drawn) | 70.8 |
| CC(C)N1CCOC(c2ccnc(N(C)C)n2)C1 (stereo not drawn) | -133 |
| CNC(=O)c1ccc2c(c1)C1(CCN(CC(C)C)CC1)C(=O)N2 | -15.5 |
| CC(C)N1CCCCC1c1cncc(Cl)n1 (stereo not drawn) | -50.5 |

| Structure (SMILES) | INHIBITION [%] |
| --- | --- |
| CN(C)CCNC(=O)CCn1ncc2c(Cl)cccc21 | 71 |
| O=C1[C@H]2CN(CC3CC3)C[C@H]2CN1c1ccsc1 | -60.4 |
| CN(CCc1ccc(F)cc1)Cc1nc2c(cnn2C)c(=O)[nH]1 | -97.7 |
| COC(=O)CCC(=O)NC(C)Cc1ccccc1Br (stereo not drawn) | -63.4 |
| CS(=O)(=O)N[C@@H]1CN(Cc2ccncc2)C[C@@H]2CCCO[C@@H]21 | -73 |
| Clc1cccc(C(NCc2ncc[nH]2)c2ccccn2)c1 (stereo not drawn) | 86.9 |
| CCC(CO)N(Cc1cccc(O)c1)Cc1ccccc1C (stereo not drawn) | 75.2 |
| C[C@@H]1C[C@@H]2CCN(Cc3nccs3)C[C@H]2O1 | -26.9 |
| CC(Cn1cncn1)NCc1csc2c1CCCC2 (stereo not drawn) | -42.7 |
| Cc1cnc(N2CCN3C[C@H](OCc4ccccn4)C[C@H]3C2)nc1 | -24.1 |
| CC(C)c1ncc(Cl)c(C(=O)N2CCCN3CCCC3C2)n1 (stereo not drawn) | -79 |
| CCNC(=O)C(C)NC(=O)c1cnc(-c2ccc(C)cc2C)s1 (stereo not drawn) | 71.5 |
| CN(C)CCN(CC1CCCO1)C(=O)Cc1cn2ccccc2n1 (stereo not drawn) | -90.1 |
| CC(O)CN1CCC(CNCc2ccc(OC(F)(F)F)cc2)CC1 (stereo not drawn) | 86.9 |
| O=C(N[C@H]1COC[C@@H]1N1CCCC1)c1csc(Cc2ccccc2)n1 | -21.2 |
| CC(NCCc1nccn1Cc1ccccc1)c1ccsc1 (stereo not drawn) | 83.5 |
| CN1CCC2(CC1)CN(Cc1ccc(C3CCCCO3)o1)CCCN2C (stereo not drawn) | 81.1 |
| O=C(Nc1ccc(Cl)cn1)c1cncc(C2CCNCC2)n1 | 70 |
| O=C1C[C@@H]2CC[C@H](CN1)N2C1CCOCC1 | -0.465 |
| Cc1cc(CN2C[C@@H]3CN(C(=O)c4ccsc4)CCO[C@@H]3C2)no1 | -12.1 |
| CN1CCN(CC(NCc2ccc(F)c(F)c2)c2ccccc2)CC1 (stereo not drawn) | 83.8 |
| COCC(=O)N1CC[C@H]2[C@H]1CCN2CC(C)C | -34.8 |

| Structure (SMILES) | INHIBITION [%] |
| --- | --- |
| COc1c(C)cnc(CN(C)C2CCCCC2)c1C | 76.7 |
| O=C1C[C@@H]2[C@H](CCN2Cc2ccccn2)N1Cc1ccncc1 | 19.2 |
| CNS(=O)(=O)CC(=O)NC(C)Cc1cccc(Cl)c1 (stereo not drawn) | -15.4 |
| Cc1cnc(N2CCN(C)c3ncccc3C2)nc1 | -91.5 |
| CCCNCc1ccc(-c2cc(N)nc3[nH]ccc23)cc1 | 72.3 |
| c1ccc(N2CC3(CCN(Cc4cccnc4)C3)C2)nc1 | -13.8 |
| COc1cc(C2SCC(=O)Nc3[nH]ncc32)cc(OC)c1OC (stereo not drawn) | -200 |
| Cc1cccnc1CN1CCC2(CC(Nc3ccncn3)C2)C1 (stereo not drawn) | -21.6 |
| FC(F)(F)c1nc(C2CCNCC2)no1 | -40.3 |
| CNS(=O)(=O)CC(=O)NC(C)Cc1ccc(Br)cc1 (stereo not drawn) | -89.6 |
| COc1ccc(C)cc1CN1CCC(c2cc3ncccc3cn2)CC1 | 78.2 |
| CN1CC[C@H](N(Cc2ccccc2)CC2CC2)C[C@H](O)C1 | 80.8 |
| Fc1ccc(Sc2ccccc2CNC2=NCCN2)cc1 | 80.4 |
| CNC(=O)CN1CCOCC12CCN(Cc1ccncc1)CC2 | -20.5 |
| Cn1cc(N2C(=O)CC[C@@H]3[C@H]2CCN3Cc2ccncc2)cn1 | -123 |
| COCCNC1(c2ccc(Cl)cc2)CCOCC1 | 65.6 |
| O=C1CSC(c2ccncc2)c2c[nH]nc2N1 (stereo not drawn) | -101 |
| O=C1[C@H]2CN(Cc3ccccc3)C[C@H]2CN1c1cncnc1 | -76.5 |
| Cc1cnn(CC(C)NCc2cccnc2)c1 (stereo not drawn) | -41.2 |
| CCN1CCC2(COCc3c(C)nc(N4CCOCC4)nc32)C1 (stereo not drawn) | -129 |
